Only a selection was taken, and hits are over-represented in it overall.
Algae TAG accum = increases triacylglycerol in Chlamydomonas reinhardtii. calls only at 10 µM (by protocol). actives 0.84% (n = 44,000). Chlamydomonas reinhardtii TAG, Nile Red fluorescence, 72 h; call rule not given here;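 further: hits raise Nile Red signal meaning more stored TAG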
Numbers without * were called inactive; i = inactive; + = active, no number.

SMILES | Algae TAG accum
CCc1ccc(OCCOCCN2CCOCC2)cc1 | +
CCn1c(=O)c(C(=O)Nc2ccccn2)c(O)c2ccccc21 | i
O=[N+]([O-])c1ccc(CNC2CCCC2)cc1 | +
COc1cc([N+](=O)[O-])ccc1NC(=O)c1c(F)c(F)c(F)c(F)c1F | +
Cc1ccc(OCC(O)CN2CCN(c3cccc(Cl)c3)CC2)cc1C (configuration not stated) | i
O=C1C2ON(c3ccccc3)C(c3ccc(F)cc3)C2C(=O)N1Cc1ccccc1 (configuration not stated) | i
COc1cc([N+](=O)[O-])ccc1NS(=O)(=O)c1ccc(NC(C)=O)cc1 | i
COc1ccc(S(=O)(=O)NCCSCc2c(F)cccc2Cl)cc1OC | i
c1ccc(CCN2CCN(Cc3ccccc3)CC2)cc1 | i
NC(=O)c1cc([N+](=O)[O-])ccc1N1CCCC1 | i
O=S(=O)(c1ccc(Cl)cc1)n1cccn1 | i
COc1cc(C(=O)Nc2cccc(C(=O)c3ccc(C)c(C)c3)c2)cc(OC)c1OC | +
Cc1cc(C(C)(C)C)ccc1OCCN1CCN(C)CC1 | +
O=C(C(Cc1ccccc1)N1C(=O)C2CCCCC2C1=O)N1CCN=C1c1ccccc1 (configuration not stated) | i
COc1ccc(CN2CCCN(C)CC2)c(OC)c1 | i
Cc1ccc(-c2nc3ccccc3s2)cc1NC(=O)c1ccco1 | i
COc1ccc(Cl)cc1NS(=O)(=O)c1cc(Cl)ccc1OC | i
O=C(CSc1nc2ccccc2o1)NC1CC1 | i
O=C(Nc1ccccc1C(=O)NCc1ccccc1)c1ccc(F)cc1 | +
O=C(C1CCN(CC2CCCCC2)CC1)N1CCN(c2ccccc2)CC1 | i
COc1ccc(CN2CCC(C(=O)N3CCN(c4cccc(C)c4C)CC3)CC2)cc1 | i
Cc1nnc(NS(=O)(=O)Cc2ccccc2)s1 | i
COc1ccc(CN2CCN(Cc3ccc([N+](=O)[O-])cc3)CC2)cc1OC | +
CCS(=O)(=O)N1CCN(C2CCCCCCC2)CC1 | +
COc1cc(CN2CCN(c3cccc(Cl)c3)CC2)cc(OC)c1O | i
SMILES | Algae TAG accum
COc1cc(C(=O)Nc2cccc(NC(=O)c3ccccc3)c2)cc(OC)c1OC | i
COCCNC(=O)C1CCN(Cc2cc(OC)c(OC)c(OC)c2)CC1 | i
COc1ccc(-c2nc3c4c5c(sc4ncn3n2)CCCC5)cc1 | i
CCc1ccc(C2CC(=O)NC(SCc3ccccc3)=C2C#N)cc1 (configuration not stated) | i
NC(=O)C1CCN(C2CC(=O)N(c3ccc(F)cc3)C2=O)CC1 (configuration not stated) | i
Clc1cccc(N2CCN(Cc3ccsc3)CC2)c1 | +
CCC(C)c1ccccc1OCCNC(C)C (configuration not stated) | i
CC(C)CN1CCC(C(=O)N2CCN(c3ccccc3F)CC2)CC1 | i
O=C(c1ccccc1)N1CCN(C(=O)c2ccc(Cl)cc2Cl)CC1 | i
CCC(=O)Nc1sc2c(c1C(=O)N1CCCCC1)CCCCC2 | i
COc1ccc(CN2CCN(Cc3ccccc3)CC2)c(OC)c1OC | +
O=C(COc1ccc(Cl)cc1)Nc1ccc(Br)cc1 | i
OC(CNCCc1ccccc1)c1ccccc1 (configuration not stated) | +
COc1ccccc1Cn1c(C(C)O)nc2ccccc21 (configuration not stated) | +
Cc1ccc(C(=O)Nc2ccc(I)cc2)cc1 | i
CCOc1ccc(OCCOCCN2CCOCC2)cc1 | i
COc1ccc(Br)cc1CNc1ccc([N+](=O)[O-])cc1C | i
COc1ccc(S(=O)(=O)N(CC(=O)Nc2ccccc2F)c2cc(C)cc(C)c2)cc1OC | i
Cc1c(N/C=C/C(=O)c2cccs2)c(=O)n(-c2ccccc2)n1C | +
O=C(c1ccc(F)cc1)N1CCN(c2ccc([N+](=O)[O-])c(Sc3ccccn3)c2)CC1 | i
CN(C)c1ccc(CN2CCCCC2)cc1 | i
CC(C)c1ccc(CN(C)C2CCN(C)CC2)cc1 | i
N#CC1=C(N)OC2=C(C(=O)CC(c3ccccc3)C2)C1c1ccc(F)c(F)c1 (configuration not stated) | i
COc1ccc(CNCc2ccc(C)cc2C)cc1 | i
Brc1ccc(CN2CCN(c3ccccn3)CC2)cc1 | i
SMILES | Algae TAG accum
O=S(=O)(c1ccc(F)cc1)N1CCCC1 | i
Cc1cc(OCc2nc(-c3ccccn3)no2)cc(C)c1Br | i
O=C(C(Cc1ccccc1)N1C(=O)c2ccccc2C1=O)N1CCCC1 (configuration not stated) | i
COc1ccc(CN2CCN(Cc3cccc([N+](=O)[O-])c3)CC2)cc1 | i
O=C(C1CCN(CCCc2ccccc2)CC1)N1CCCCC1 | i
CC(=O)Nc1ccc(NC(=O)COc2ccc(C)c(C)c2)cc1 | i
COc1ccccc1CN1CCN(Cc2ccc3c(c2)OCO3)CC1 | i
O=C(Nc1ccc2oc(-c3cccnc3)nc2c1)c1ccncc1 | i
COc1ccc(OC)c(NC(=O)CSCc2ccccc2Cl)c1 | i
COc1cc(C)c(CN2CCN(Cc3ccc4c(c3)OCO4)CC2)cc1C | +
O=C1C(=O)N(Cc2ccc(F)cc2)c2ccc(Br)cc21 | i
COc1cc2nc(CSc3nnc(-c4ccccc4)n3-c3ccccc3)[nH]c(=O)c2cc1OC | i
Cc1ccccc1C(=O)Nc1cccc(NC(=O)c2ccc(C)c([N+](=O)[O-])c2)c1 | i
O=C(CN1CCCCC1)Nc1nc2ccc([N+](=O)[O-])cc2s1 | i
COc1ccc(CN2CCN(Cc3cc(OC)c(OC)cc3[N+](=O)[O-])CC2)cc1OC | i
O=C1c2ccccc2C(=O)N1N1C(=O)c2cccnc2C1=O | i
Cc1cc(C)c(C(=O)Nc2cccc(C(=O)Nc3ccccc3Cl)c2)c(C)c1 | i
O=C(Nc1ccccc1C(=O)NCc1cccnc1)c1ccc(F)cc1 | i
Cc1c(NC(=O)c2ccc(Br)o2)cccc1[N+](=O)[O-] | i
C/C(=C\c1ccccc1)CN(C)CCN(C)C | +
O=C(NC1CCCCCC1)c1cccc([N+](=O)[O-])c1 | i
Cc1cc(Cl)c(OCCOCCn2ccnc2)c(Br)c1 | i
COc1cc(C(=O)N2CCN(Cc3ccc(OC)c(OC)c3OC)CC2)cc(OC)c1OC | i
CCN(CC)C(=O)C1CCCN(Cc2ccc(Cl)cc2)C1 (configuration not stated) | i
COc1ccc(S(=O)(=O)Nc2ccc([N+](=O)[O-])cc2C)cc1 | i
SMILES | Algae TAG accum
COC(=O)Oc1cncc(C(=O)ON2C(=O)CCC2=O)c1 | i
CCOc1ccc(C(=O)Nc2cccnc2)cc1[N+](=O)[O-] | i
C=CCc1cc(OC)ccc1OCCOCCN1CCN(C)CC1 | i
COc1cccc(C(=O)Nc2ccc3oc(-c4ccc(F)cc4)nc3c2)c1 | i
CCN(CC)C(=O)Nc1ccccc1C | i
Cc1cc(C)c(C)c(OCCN(C)C)c1 | i
Cc1ccc2oc(-c3ccc(C)c(NC(=O)c4ccccc4)c3)nc2c1 | i
Fc1ccc(C2=CSC3=NCCN23)cc1 | i
COc1cc(CN2CCN(c3ccccn3)CC2)cc(I)c1O | i
Cc1ccc2nc(Nc3nc(C)c(C)c(=O)[nH]3)nc(C)c2c1 | i
CCOc1ccc(C(=O)NCCC(=O)O)cc1 | i
CCC1CCCCN1C(=O)c1cccc([N+](=O)[O-])c1C (configuration not stated) | i
COCCC(=O)NC12CC3CC(CC(C3)C1)C2 | i
O=C1CC(N2CCN(Cc3ccc4c(c3)OCO4)CC2)C(=O)N1CCc1ccccc1 (configuration not stated) | +
Cn1c(=N)n(N)c2ccccc21 | i
